Eleven compounds from PubChem BioAssay AID2284368 (EPA ToxCast) can be followed below.

Inconclusive results are not listed. The source made the active and inactive calls. Rule for the calls: active = hit-call score of the fitted dose curve at least 0.9, where 1 is the maximum; inconclusive = response in the unintended direction; inactive = score below 0.9.

Chain of Estrogen receptor (Homo sapiens) (P03372 whole entry, looked up): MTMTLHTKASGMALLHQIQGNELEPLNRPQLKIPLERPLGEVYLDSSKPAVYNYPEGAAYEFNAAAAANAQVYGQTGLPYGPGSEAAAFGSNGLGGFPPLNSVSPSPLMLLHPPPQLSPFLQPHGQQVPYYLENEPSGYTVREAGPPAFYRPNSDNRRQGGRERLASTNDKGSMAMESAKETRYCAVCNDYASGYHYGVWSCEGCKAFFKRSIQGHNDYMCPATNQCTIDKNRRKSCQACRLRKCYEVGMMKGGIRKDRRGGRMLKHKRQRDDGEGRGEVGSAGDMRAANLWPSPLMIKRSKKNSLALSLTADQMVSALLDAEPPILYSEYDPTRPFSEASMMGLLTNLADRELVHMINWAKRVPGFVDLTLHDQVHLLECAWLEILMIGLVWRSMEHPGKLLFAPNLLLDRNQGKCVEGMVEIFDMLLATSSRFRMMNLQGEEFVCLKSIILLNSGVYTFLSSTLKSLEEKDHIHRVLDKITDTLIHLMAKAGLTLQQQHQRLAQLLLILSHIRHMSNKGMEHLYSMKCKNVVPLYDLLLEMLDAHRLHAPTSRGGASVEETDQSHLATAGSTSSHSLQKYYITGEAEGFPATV

The assay concerns the target Estrogen receptor (Homo sapiens) (UniProt P03372). Nature of the assay: ATG_hERa_EcoTox2: Attagene TRANS-FACTORIAL EcoTox-2 HepG2 Assay for human Estrogen Receptor (ER). As to the method:
ATG_EcoTox2 is a cell-based, multiplexed assay created by modifying the existing Attagene TRANS-FACTORIAL system to include a panel of nuclear receptors from some or all the following species: human (Homo sapiens), african clawed frog (Xenopus laevis), rainbow trout (Oncorhynchus mykiss), japanese medaka (Oryzias latipes), and zebrafish (Danio rerio). The ECOTOX2-FACTORIAL format uses HepG2, a human liver cell line, with measurements taken at 24 hours after chemical dosing in a 24-well plate. ATG_hERa_EcoTox2 is one of 29 assay components measured or calculated from the ATG_EcoTox2 assay. It is designed to make measurements of mRNA induction, a form of inducible reporter, as detected with fluorescence intensity signals by Reverse transcription polymerase chain reaction (RT-PCR) and Capillary electrophoresis technology.The assay endpoint ATG_hERa_EcoTox2 was analyzed in the positive analysis fitting direction relative to DMSO as the negative control and baseline of activity. Using a type of inducible reporter, measures of mRNA for gain-of-signal activity can be used to understand the reporter gene at the transcription factor-level as they relate to the gene ER. Furthermore, this assay endpoint can be referred to as a primary readout, because this assay has produced multiple assay endpoints where this one serves a reporter gene function. To generalize the intended target to other relatable targets, this assay endpoint is annotated to the nuclear receptor intended target family, where the subfamily is steroidal.
Human liver HepG2 cells are transiently transfected with multiple reporter transcription units (MRTUs) in 6-well plates using FuGene 6 reagent (Roche; 3 ml FuGene/1 mg DNA). The MRTU constructs are regulated by a cis-regulating element (promoter). Each RTU expresses a GAL4-UAS that regulates the transcription of a nearby target reporter gene sequence. A major difference between the CIS and TRANS system is that in CIS activities of endogenous TFs are measured, whereas the TRANS assay evaluates changes in activities of exogenous, chimeric NR-Gal4 proteins. […] At the end of 24 hour incubation, total RNA was isolated using TriZol reagent (Invitrogen). The isolated RNA is then reverse-transcribed using oligo(dT) primer and Mo-MLV reverse transcriptase (Invitrogen) with DNAse I (Ambion) treatment for 30 min. The one-tenth of the produced cDNA was amplified by PCR using Taq DNA polymerase (Invitrogen) and two reporter sequence-specific primers. The PCR products were fluorescently labeled by primer extension with 6-arboxyfluorescein (6-FAM) 5'-labeled reporter sequence-specific primer (2 min at 95 C, 20 s at 68 C and 10 min at 72 C) and these products were digested with 5U of HpaI (New England Biolabs) for 2h at 37 C. The fragments were purified using Qiaquick PCR columns (Qiagen), analyzed on an ABI 3130xL genetic analyzer (Applied Biosystems) with peak positions identified by using a set of X-rhodamine (ROX)-labeled MapMarker1000 molecular weight standards (BioVentures). The raw capillary electrophoresis data was processed using Attagraph software (Attagene).
With `C[C@@H]1C[C@H]2[C@@H]3CCC4=CC(=O)C=C[C@]4(C)[C@@]3(F)[C@@H](O)C[C@]2(C)[C@@]1(O)C(=O)COP(=O)(O)O`, the compound was called inactive. As a reminder, the AC50 is the midpoint of the concentration-response curve, whichever way the signal moves. Consider `C[C@]12C=CC(=O)C=C1CC[C@@H]1[C@@H]2C(=O)C[C@@]2(C)[C@H]1CC[C@]2(O)C(=O)CO`, for which the AC50 was 29.2 µM (active). Consider `C=C(c1ccc(C(=O)O)cc1)c1cc2c(cc1C)C(C)(C)CCC2(C)C`, for which the outcome was inactive. On the same count and under the same terms, then `CC(C)(Oc1ccc(C2CC2(Cl)Cl)cc1)C(=O)O` (stereo unspecified), with “inactive”; and `Cc1cccc(Nc2cc(Cl)nc(SCC(=O)O)n2)c1C`, with “inactive”.

For `CC(C)(Oc1ccc(CCNC(=O)c2ccc(Cl)cc2)cc1)C(=O)O`, the concentration at half-maximal activity (AC50) was 122 µM (active). In the case of `Cc1ccc(C)c(OCCCC(C)(C)C(=O)O)c1`, the concentration at half-maximal activity (AC50) was 50 µM (active). As to `CC(C)OC(=O)C(C)(C)Oc1ccc(C(=O)c2ccc(Cl)cc2)cc1`, the outcome was inactive. Regarding `CC(c1cc2ccccc2s1)N(O)C(N)=O` (stereo unspecified), the AC50 was 50 µM (active). For the compound `CN(CCOc1ccc(CC2SC(=O)NC2=O)cc1)c1ccccn1` (stereo unspecified), the compound was classed as inactive. Still for that read-out and setting: then `Cc1c(C)c2c(c(C)c1O)CCC(C)(COc1ccc(CC3SC(=O)NC3=O)cc1)O2` (stereo unspecified), with “inactive”.
